{"source": "the supplement of paper PMC10338343", "note": "± gives the standard deviation.", "data": [{"tested_on": "MILI (PIWIL2) piRISC loaded with piRNA #1 (26 nt)", "test": "pre-steady-state target cleavage rate (min^-1); guide: piRNA #1 5'p-UGAGGUAGUAGGUUGUAUAGUAUCCA; MIWI and MILI are mouse PIWI proteins and EfPiwi is from a freshwater sponge; tags in brackets are library labels; higher = faster piRNA-guided slicing of the target", "conditions": "auxiliary factor: 500 nM mouse GTSF1", "method_in_brief": "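In Cleave-'n-Seq, a transcribed, DNA-blocked target RNA library (0.1 nM) was combined with 1 nM active affinity-purified piRISC bearing one synthetic guide, with or without 500 nM GTSF1 partner protein. Reactions ran in HEPES–potassium acetate buffer at 33 °C for 0–8 or 0–960 min. Uncleaved targets were sequenced and normalised to depth and to weakly complementary targets, three trials were pooled, and k3 was capped at 0.0001 min^-1. The pre-steady-state cleavage rate was obtained by fitting a burst-and-steady-state model.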", "values": [{"sequence": "GGAGACCUAACUAUACAACCUAUCUACCUCA", "pre-steady-state target cleavage rate": "0.11 ± 0.024"}, {"sequence": "GGAGACCUAUGUAUACAAGCUACUAGCUCA", "pre-steady-state target cleavage rate": "0.0122 ± 0.0045"}, {"sequence": "GGAGACCUAUGUAUACAACCUACUAGCCUCA", "pre-steady-state target cleavage rate": "0.0572 ± 0.013"}, {"sequence": "GGAGACCUAUCUAUAGAACCUACUACCACA", "pre-steady-state target cleavage rate": "0.0472 ± 0.0098"}, {"sequence": "GGAGACCUAUGAAUACAACGUACAACCUCA", "pre-steady-state target cleavage rate": "0.00489 ± 0.0026"}, {"sequence": "GGAGACCUUACUAUUCAACGUACUACCUCA", "pre-steady-state target cleavage rate": "0.0187 ± 0.0035"}, {"sequence": "GGAGACCUAUGAUAACAACCUACGUACCUCA", "pre-steady-state target cleavage rate": "0.00286 ± 0.0027"}, {"sequence": "GGAGACCUAUCAAUACAAGCUACUACCUCA", "pre-steady-state target cleavage rate": "0.108 ± 0.013"}, {"sequence": "GGAGACCUAACUUUACAACGUACUACCUCA", "pre-steady-state target cleavage rate": "0.00988 ± 0.0052"}, {"sequence": "GGAGACCUAACUAUACAACCUAGAACCUCA", "pre-steady-state target cleavage rate": "0.00531 ± 0.005"}, {"sequence": "GGAGACCUUACUAUACAAGCUACAACCUCA", "pre-steady-state target cleavage rate": "0.239 ± 0.018"}, {"sequence": "GGAGACCAUACUAAUGAACCUACUACCUCA", "pre-steady-state target cleavage rate": "0.0422 ± 0.011"}, {"sequence": "GGAGAGGAUUCUAUUCAACCUACUACCUCA", "pre-steady-state target cleavage rate": "0.174 ± 0.013"}, {"sequence": "GGAGAGGAUACUAUACAACCUACUCACCUCA", "pre-steady-state target cleavage rate": "0.138 ± 0.016"}, {"sequence": "GGAGACCUAUGUAUACUUCCUACUACCUCA", "pre-steady-state target cleavage rate": "0.0232 ± 0.005"}, {"sequence": "GGAGACCUAACUAUAUCAACCUACUACCUCA", "pre-steady-state target cleavage rate": "0.00944 ± 0.004"}]}]}
